We go through 54 compounds from PubChem BioAssay AID1029 (Sanford-Burnham Center for Chemical Genomics, 2008).

The term inhibition denotes the change of the read-out against control, counted positive when it falls.

Out of some 110,000 compounds screened, about 80 (0.07%) were called active.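 How the source made its calls: active means inhibition above the mean of the plate negative controls plus 5 SD (cut at about 13% in these data); inactive means the rest.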 The sample as a whole holds a higher share of actives than the screen did.

The nature of this test: blockers of IgG-bead uptake by macrophages – imaging, J774A.1 cells, IgG beads, primary screen (AID 1029).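 Further: phagocytic index as fraction of beads internalized from green versus red external bead signal; plate controls were DMSO negative control for no effect and cytochalasin-D positive control for full effect.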 The note with it: J774A.1 macrophage IgG-bead phagocytosis, at 5 µM, active compounds read high.
With `COc1ccccc1-c1nnc(NC(=O)c2ccc3ncsc3c2)o1`, the inhibition is -6.06% (inactive).
Then `O=C1NC(c2ccccc2)CCC1(Cl)Cl` (centres undefined), with 2.89% (inactive); and `O=C(CN1CCSCC1)N/N=C/c1ccc(F)cc1`, with -0.8% (inactive); and `Cc1cccc(-c2nc3ccccc3c(=O)n2NC(=O)Cc2ccc(Cl)cc2)c1`, with -9.34% (inactive).
Then `CC(=O)c1c(C)n([O-])c2ccccc2[n+]1=O`, with 79.2% (active).
The same measure for `Cc1nn(-c2ccccc2)c2c1C(c1cccc([N+](=O)[O-])c1)N(c1ccccc1)C(=O)N2` (centres undefined): -9.61% (inactive).
Take `CC(=O)c1ccc2c(c1)c1ccccc1n2CC(C)C`: the inhibition was 0.3% (inactive).
The same measure for `Cc1cc(NCc2ccco2)n2c(nc3ccccc32)c1C#N`: -1.3% (inactive); for `Cc1ccc(/C=C/C(=O)Nc2cc(S(=O)(=O)N3CCCCCC3)ccc2OCC(F)(F)F)o1`: -12.4% (inactive).
The same measure for `Cc1ccc(CC(=O)Nc2ccc(OC(F)F)c(Cl)c2)cc1C`: -0.42% (inactive); for `CC(C)C(=O)Nc1ccc(C(=O)NNC(=O)c2cccs2)cc1`: -0.44% (inactive).
`CCc1ccc(-c2cc(C(=O)NN3CCN(C)CC3)c3ccccc3n2)cc1`: the inhibition was -2.84% (inactive).
Then `Cc1ccc(CN2C(=O)N/C(=C/c3cc(C)n(-c4ccccn4)c3C)C2=O)cc1`, with -12.6% (inactive); and `O=C(CN1CCc2ccccc21)NC(c1ccccc1)c1ccccc1`, with -5.11% (inactive); and `COCCn1c(SCC(=O)Nc2ccc3c(c2)CCC3)nc2ccccc2c1=O`, with -6.84% (inactive).
Then `Cc1ccc(C)c(NC(=O)CCC(=O)NNC(=O)c2cccs2)c1`, with 1.58% (inactive).
The same measure for `COc1ccc(S(=O)(=O)NC(C)C)cc1C(=O)NC1CCCCC1`: -3.85% (inactive).
On to `Cc1ccc(C(=O)Oc2coc(CSc3nnc(NC(=O)c4cccs4)s3)cc2=O)cc1C`, for which the inhibition is -0.5% (inactive).
Then `Cc1ccnc(NC(=O)Cn2ccc([N+](=O)[O-])n2)c1`, with -6.53% (inactive).
Then `S=C(NCc1ccc(Cl)cc1)NC1CCCCC1`, with -3.92% (inactive).
Then `CCN(CC)S(=O)(=O)c1cc([N+](=O)[O-])ccc1N=Nc1c(O)n(C)c2ccccc12`, with -7.04% (inactive); and `COCCNC(=O)c1ccccc1NS(=O)(=O)c1ccc(C)c([N+](=O)[O-])c1`, with -2.99% (inactive); and `CCC(=O)/C=C1\Sc2ccccc2N1CC`, with -1.58% (inactive).
Take `COc1ccc(OCC(=O)Nc2cc(C)c(Cl)cc2OC)c([N+](=O)[O-])c1`: the inhibition was -2.85% (inactive).
`CC(C)(C)C1CCC(=NNC(=O)c2cc(-c3ccccc3)n[nH]2)CC1` (centres undefined): the inhibition is 0.48% (inactive).
Turning to `COc1ccc(NC(=S)NCc2cccs2)c(OC)c1`, the inhibition was 0.55% (inactive).
Then `CCCOc1ccc(NC(=O)C2OC3OC(C)(C)OC3C3OC(C)(C)OC23)cc1` (centres undefined), with -11.4% (inactive).
The same measure for `CC(C)CNC(=S)Nc1ccc(F)cc1`: -3.14% (inactive); for `COc1cc(/C=C/C(=O)O)cc(S(=O)(=O)Nc2ccccc2SC)c1OC`: -5.74% (inactive).
The same measure for `c1ccc(-c2cc3c(NCC4COc5ccccc5O4)ncnc3s2)cc1` (centres undefined): -5.69% (inactive); for `COc1ccc2nc(Nc3nc(-c4cc5ccccc5oc4=O)cs3)sc2c1`: 0.77% (inactive); for `CCOc1ccc(C(=O)NC(=S)Nc2ccc(NC(=O)C(C)C)cc2)cc1[N+](=O)[O-]`: -0.7% (inactive).
`Cc1ccc(C2=NN(C(=O)CSc3nc(N)cc(N)n3)C(c3ccco3)C2)cc1` (centres undefined): the inhibition is -1.98% (inactive).
The same measure for `COc1ccccc1N1CCN(CC(=O)NC(=O)NCc2ccco2)CC1`: -5.49% (inactive).
Then `COc1ccc(-c2csc3ncnc(Oc4ccc5c(C)cc(=O)oc5c4)c23)cc1`, with -2.34% (inactive).
For the compound `CCCCOc1ccc(NC(=O)[C@@H]2CCCN2C(=O)C2CCN(S(=O)(=O)c3ccc(C)cc3)CC2)cc1`, the inhibition is -3.36% (inactive).
Then `CCCCN(CC)C(=O)c1ccc2c(c1)OCO2`, with 1.32% (inactive); and `COC(=O)c1c(NC(=O)CN2CCN(S(=O)(=O)c3ccccc3[N+](=O)[O-])CC2)sc2c1CCC(C)C2` (centres undefined), with -4.89% (inactive).
The same measure for `COc1ccc(/C=N/NC(=O)c2ccc(Cl)cc2)cc1COC(C)=O`: -2.06% (inactive); for `COC(C(=O)Nc1ccc(C(C)=O)cc1)c1ccccc1` (centres undefined): -7.11% (inactive); for `CCOc1ccc2nc(NC(=O)c3cc([N+](=O)[O-])ccc3N3CCOCC3)sc2c1`: 3.64% (inactive).
The same measure for `Cc1cc(Cl)ccc1OCCCC(=O)NCc1ccncc1`: 1.98% (inactive); for `Cc1cccc(NC(=S)N(CCN(C)C)C(C)c2ccco2)c1` (centres undefined): -6.2% (inactive); for `Cc1ccc(N=C2NC(=O)c3cccc([N+](=O)[O-])c32)cc1`: -5.47% (inactive).
As to `Cc1ccc(N(Cc2cc3ccccc3[nH]c2=O)C(=O)c2cccs2)cc1`, the inhibition was 0.22% (inactive).
As for `CCCCN(CC)C(=S)Nc1ccc2nc3n(c(=O)c2c1)CCCCC3`, the inhibition is -7.14% (inactive).
Then `C/C(=N\NC(=O)Cc1ccc(F)cc1)c1ccc(F)cc1`, with -0.05% (inactive); and `Cc1cc(/C=C2\SC(=Nc3ccc(N4CCOCC4)cc3)N(C)C2=O)c(C)n1-c1cccnc1`, with -0.72% (inactive).
Then `CC(OC(=O)c1ccccc1N1C(=O)C2C3CCC(C3)C2C1=O)C(=O)c1ccccc1` (centres undefined), with -1.86% (inactive).
Then `O=C(Nc1ccccc1Cc1ccccc1)c1ccc2c(c1)SC1=NS(=O)(=O)CCN12`, with -3.83% (inactive); and `Cn1cnc(C(F)(F)F)c1-c1ccc([N+](=O)[O-])cc1`, with -12.1% (inactive); and `CCCC/S(C)=N/S(=O)(=O)c1ccc(C)cc1` (centres undefined), with -3.8% (inactive).
Turning to `COc1ccc(C(=O)CSc2nnc(NC(=O)C3CC(=O)N(c4cccc(OC)c4)C3)s2)cc1` (centres undefined), the inhibition is 6.45% (inactive).
The same measure for `O=C(/C=C\c1ccc2c(c1)OCO2)NC1(C(=O)Nc2ccc3c(c2)OCCO3)CCCCC1`: -2.27% (inactive).
